Results from PubChem BioAssay (NCATS).
“And” between values parts separate entries of the source, which are not always exact repeats. Equal values may be shown once. Results filed as inconclusive are left out. Some compounds were tested as several samples or in several runs, with calls that do not always agree. The source made the active and inactive calls. The call rests on the fitted dose curve; in most records, active means well fitted curve in the direction sought with a large enough effect; inconclusive means small, poorly fitted or top-dose-only effect, or another doubt; inactive means no such curve, though single readings can be large; an effect the other way counts as inactive or inconclusive.

What was measured:
[1] = Quantitative high throughput screen for delayed death inhibitors of the malarial parasite plastid, 48 hour incubation (AID 488752); further: nearly all actives have a fitted effect of over 65% in size; further: potency means the concentration at half of the fitted maximal effect
Outline: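 Cultures: infected erythrocytes at final 2% hematocrit and 0.1% parasitemia in Albumax-supplemented RPMI. Parasites express integrated firefly luciferase. Incubation with compound lasts 48 h before luminescent detection of remaining reporter activity.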

[2] = target: Thioredoxin reductase 1, cytoplasmic (Rattus norvegicus) (UniProt O89049); assay: qHTS Assay for Substrates of Mammalian Selenoprotein Thioredoxin Reductase 1 (TrxR1) (AID 488772);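 further: series mostly up to about 57 µM; a drop in NADPH fluorescence below the no-compound background marks a TrxR1 substrate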
Sequence of Thioredoxin reductase 1, cytoplasmic (Rattus norvegicus) (O89049 whole entry, looked up): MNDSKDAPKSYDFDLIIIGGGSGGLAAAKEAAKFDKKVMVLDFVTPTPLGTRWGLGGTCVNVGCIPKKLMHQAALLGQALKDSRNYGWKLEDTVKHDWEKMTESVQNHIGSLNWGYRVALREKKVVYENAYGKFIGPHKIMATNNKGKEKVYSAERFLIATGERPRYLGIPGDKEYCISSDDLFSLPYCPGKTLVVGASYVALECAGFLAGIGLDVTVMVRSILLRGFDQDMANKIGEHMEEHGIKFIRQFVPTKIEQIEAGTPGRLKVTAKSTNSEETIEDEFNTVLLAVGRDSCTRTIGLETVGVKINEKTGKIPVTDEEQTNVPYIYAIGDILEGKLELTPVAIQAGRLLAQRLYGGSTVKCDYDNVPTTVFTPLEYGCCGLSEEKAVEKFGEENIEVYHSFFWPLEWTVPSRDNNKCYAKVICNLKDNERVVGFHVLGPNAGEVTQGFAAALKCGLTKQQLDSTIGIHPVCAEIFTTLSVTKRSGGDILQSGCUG
Outline: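 In this dual-purpose format, potential substrates are identified from the first fluorescence read after selenite addition, not from the 8-minute delta. Rat enzyme is preincubated with NADPH and then with compound at ~22 deg C.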

[3] = target: Thioredoxin reductase 1, cytoplasmic (Rattus norvegicus) (UniProt O89049); assay: qHTS Assay for Inhibitors of Mammalian Selenoprotein Thioredoxin Reductase 1 (TrxR1) (AID 488773); conditions: Potency: inhibition; further: nearly all actives have a fitted effect of over 40% in size; further: potency means the concentration at half of the fitted maximal effect
Outline: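 Inhibition is scored from the loss of NADPH fluorescence between first and last reads of an 8-min kinetic run. Selenite (400 uM) was the substrate, added after 15 min compound preincubation at room temperature.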

[4] = target: Flap endonuclease 1 (Homo sapiens) (UniProt P39748); assay: qHTS Validation Assay for the Inhibitors of Human Flap endonuclease 1 (FEN1) (AID 488816); further: potency means the concentration at half of the fitted maximal effect
Sequence of Flap endonuclease 1 (Homo sapiens) (P39748 whole entry, looked up): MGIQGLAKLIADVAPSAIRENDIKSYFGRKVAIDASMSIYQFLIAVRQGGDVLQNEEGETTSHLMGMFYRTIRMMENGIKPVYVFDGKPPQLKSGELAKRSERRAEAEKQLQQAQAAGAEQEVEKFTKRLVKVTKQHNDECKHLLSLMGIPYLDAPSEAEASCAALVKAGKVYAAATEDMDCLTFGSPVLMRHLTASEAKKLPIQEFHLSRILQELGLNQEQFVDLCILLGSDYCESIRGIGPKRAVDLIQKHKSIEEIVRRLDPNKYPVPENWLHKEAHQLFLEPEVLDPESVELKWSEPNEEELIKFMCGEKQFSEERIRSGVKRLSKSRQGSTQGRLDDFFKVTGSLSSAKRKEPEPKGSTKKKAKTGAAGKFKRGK
Outline: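 qHTS format: compounds and 10 nM FEN1 incubated 15 min at room temperature before adding 50 nM substrate. Cleavage followed by reads at 0 and 15 min; normalized data fitted to a four-parameter Hill curve.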

[5] = target: M-phase phosphoprotein 8 (Homo sapiens) (UniProt Q99549); assay: qHTS Validation Assay for Inhibitors for MPP8 Chromodomain Interactions with Methylated Histone Tails (AID 488949); further: nearly all actives have a fitted effect of over 55% in size; further: potency means the concentration at half of the fitted maximal effect
Sequence of M-phase phosphoprotein 8 (Homo sapiens) (Q99549 whole entry, looked up): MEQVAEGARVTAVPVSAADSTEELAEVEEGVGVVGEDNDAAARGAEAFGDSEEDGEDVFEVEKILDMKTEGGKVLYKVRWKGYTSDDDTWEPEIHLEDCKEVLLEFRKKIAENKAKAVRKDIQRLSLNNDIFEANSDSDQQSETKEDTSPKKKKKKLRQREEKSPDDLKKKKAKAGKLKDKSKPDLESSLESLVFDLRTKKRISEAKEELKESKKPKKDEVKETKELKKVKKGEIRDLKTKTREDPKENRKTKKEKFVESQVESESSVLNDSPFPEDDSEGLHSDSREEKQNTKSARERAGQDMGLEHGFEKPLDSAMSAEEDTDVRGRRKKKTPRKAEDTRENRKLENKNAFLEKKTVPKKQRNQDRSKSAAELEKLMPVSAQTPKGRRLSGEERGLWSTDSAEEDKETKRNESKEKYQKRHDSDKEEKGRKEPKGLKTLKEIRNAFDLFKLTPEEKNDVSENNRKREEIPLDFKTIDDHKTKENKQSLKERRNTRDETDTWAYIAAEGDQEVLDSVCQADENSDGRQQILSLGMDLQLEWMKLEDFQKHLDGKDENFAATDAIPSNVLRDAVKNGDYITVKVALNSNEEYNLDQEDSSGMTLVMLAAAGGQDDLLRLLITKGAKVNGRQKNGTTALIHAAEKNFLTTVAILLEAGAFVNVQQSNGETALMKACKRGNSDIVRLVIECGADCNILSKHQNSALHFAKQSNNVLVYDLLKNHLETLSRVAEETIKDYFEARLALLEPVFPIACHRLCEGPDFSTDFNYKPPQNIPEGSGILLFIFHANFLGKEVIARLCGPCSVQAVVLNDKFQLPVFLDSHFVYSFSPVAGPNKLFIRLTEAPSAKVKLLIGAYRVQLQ
Outline: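 MPP8 (50 nM) was preincubated with biotinylated H3(1-18)K9me3 peptide (50 nM) in PBS pH 7.4, 0.01% Tween-20 for 30 min at room temperature, then with compounds for 30 min; binding was detected by AlphaScreen.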

[6] = target: Chromobox protein homolog 1 (Homo sapiens) (UniProt P83916); assay: qHTS Validation Assay for Inhibitors of HP1-beta Chromodomain Interactions with Methylated Histone Tails (AID 488953); further: nearly all actives have a fitted effect of over 50% in size; further: potency means the concentration at half of the fitted maximal effect
Sequence of Chromobox protein homolog 1 (Homo sapiens) (P83916 whole entry, looked up): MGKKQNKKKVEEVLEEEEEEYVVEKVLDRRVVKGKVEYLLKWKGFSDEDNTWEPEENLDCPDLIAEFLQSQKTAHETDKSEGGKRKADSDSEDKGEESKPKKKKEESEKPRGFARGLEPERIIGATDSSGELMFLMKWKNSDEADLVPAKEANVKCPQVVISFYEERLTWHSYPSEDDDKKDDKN
Outline: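 Compounds pinned into a preassembled complex of HP1-beta and trimethyl-K9 histone H3(1-18) biotin peptide (50 nM each; PBS pH 7.4, 0.01% Tween-20). After 30 min, bead-based AlphaScreen detection followed.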

[7] = target: Methanococcus maripaludis chaperonin (MmCpn) (UniProt Q6LX38); assay: High-Throughput Screening for Modulators of Cytosolic Chaperonin Activity: MmCpn Primary Screen (AID 488978);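 further: 50 nM MmCpn enzyme hydrolysing 30 µM ATP at 37 °C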
Sequence of Methanococcus maripaludis chaperonin (MmCpn) (Q6LX38 1-543): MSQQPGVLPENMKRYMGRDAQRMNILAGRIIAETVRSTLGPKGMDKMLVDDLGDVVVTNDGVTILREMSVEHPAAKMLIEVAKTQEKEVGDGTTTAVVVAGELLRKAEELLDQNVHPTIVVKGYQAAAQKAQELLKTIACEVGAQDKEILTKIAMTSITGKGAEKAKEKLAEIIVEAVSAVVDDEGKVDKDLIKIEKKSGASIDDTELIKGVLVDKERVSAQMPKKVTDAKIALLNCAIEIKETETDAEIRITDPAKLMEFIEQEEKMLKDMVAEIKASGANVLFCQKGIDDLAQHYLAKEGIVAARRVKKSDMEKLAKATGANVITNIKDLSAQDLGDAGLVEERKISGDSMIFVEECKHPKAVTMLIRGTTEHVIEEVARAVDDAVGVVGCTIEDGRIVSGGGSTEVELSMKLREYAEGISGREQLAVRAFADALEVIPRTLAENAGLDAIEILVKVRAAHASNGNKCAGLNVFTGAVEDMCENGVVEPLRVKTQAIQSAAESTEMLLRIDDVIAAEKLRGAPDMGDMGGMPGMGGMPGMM
Outline: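 MmCpn (50 nM final) was preincubated with compound 5 min at RT, then 30 uM ATP (final) was added and the reaction ran 10 min at 37C. ADP produced was detected by Transcreener HTRF (ex 320 nm; em 590/665 nm).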

[8] = target: Transient receptor potential cation channel subfamily V member 1 (Homo sapiens) (UniProt Q8NER1); assay: HTS Assay for Compounds that Act as Enhancers of the Vanilloid Receptor 1 (AID 488979)
Sequence of Transient receptor potential cation channel subfamily V member 1 (Homo sapiens) (Q8NER1 whole entry, looked up): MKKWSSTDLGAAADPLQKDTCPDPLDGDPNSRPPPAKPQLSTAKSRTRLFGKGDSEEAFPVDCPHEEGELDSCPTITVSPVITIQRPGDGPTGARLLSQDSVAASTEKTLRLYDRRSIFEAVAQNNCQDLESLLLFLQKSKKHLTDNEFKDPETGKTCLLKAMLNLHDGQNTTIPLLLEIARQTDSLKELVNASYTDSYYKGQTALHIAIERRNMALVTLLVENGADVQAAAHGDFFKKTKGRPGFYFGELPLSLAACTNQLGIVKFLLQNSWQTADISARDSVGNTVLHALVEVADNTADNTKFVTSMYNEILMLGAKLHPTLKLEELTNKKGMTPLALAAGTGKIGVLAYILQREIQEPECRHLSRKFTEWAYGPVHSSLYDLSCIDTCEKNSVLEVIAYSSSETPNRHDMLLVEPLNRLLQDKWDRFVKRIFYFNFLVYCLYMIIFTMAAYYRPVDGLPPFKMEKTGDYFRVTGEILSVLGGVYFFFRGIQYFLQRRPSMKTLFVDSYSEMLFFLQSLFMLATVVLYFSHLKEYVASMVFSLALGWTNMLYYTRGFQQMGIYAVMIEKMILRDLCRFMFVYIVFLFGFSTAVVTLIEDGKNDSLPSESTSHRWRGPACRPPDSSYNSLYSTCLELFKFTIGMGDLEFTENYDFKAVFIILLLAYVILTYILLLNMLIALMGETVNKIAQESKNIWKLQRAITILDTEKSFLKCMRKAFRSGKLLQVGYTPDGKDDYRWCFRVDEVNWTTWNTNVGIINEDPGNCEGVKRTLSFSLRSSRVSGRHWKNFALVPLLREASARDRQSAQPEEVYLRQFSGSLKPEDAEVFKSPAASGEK
Outline: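 Calcium influx kinetics via Fluo-8 (480/520 nm) in TRPV1-expressing cells, 2000/well cultured overnight at 35.5C. Compound-alone read 3 min (agonist phase), followed by EC20 capsaicin challenge for 2 min (enhancer phase).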

[9] = target: Thyrotropin receptor (Homo sapiens) (UniProt P16473); assay: qHTS Assay for Antagonists of the Thyroid Stimulating Hormone Receptor (AID 488980); further: series mostly up to about 58 µM
Sequence of Thyrotropin receptor (Homo sapiens) (P16473 whole entry, looked up): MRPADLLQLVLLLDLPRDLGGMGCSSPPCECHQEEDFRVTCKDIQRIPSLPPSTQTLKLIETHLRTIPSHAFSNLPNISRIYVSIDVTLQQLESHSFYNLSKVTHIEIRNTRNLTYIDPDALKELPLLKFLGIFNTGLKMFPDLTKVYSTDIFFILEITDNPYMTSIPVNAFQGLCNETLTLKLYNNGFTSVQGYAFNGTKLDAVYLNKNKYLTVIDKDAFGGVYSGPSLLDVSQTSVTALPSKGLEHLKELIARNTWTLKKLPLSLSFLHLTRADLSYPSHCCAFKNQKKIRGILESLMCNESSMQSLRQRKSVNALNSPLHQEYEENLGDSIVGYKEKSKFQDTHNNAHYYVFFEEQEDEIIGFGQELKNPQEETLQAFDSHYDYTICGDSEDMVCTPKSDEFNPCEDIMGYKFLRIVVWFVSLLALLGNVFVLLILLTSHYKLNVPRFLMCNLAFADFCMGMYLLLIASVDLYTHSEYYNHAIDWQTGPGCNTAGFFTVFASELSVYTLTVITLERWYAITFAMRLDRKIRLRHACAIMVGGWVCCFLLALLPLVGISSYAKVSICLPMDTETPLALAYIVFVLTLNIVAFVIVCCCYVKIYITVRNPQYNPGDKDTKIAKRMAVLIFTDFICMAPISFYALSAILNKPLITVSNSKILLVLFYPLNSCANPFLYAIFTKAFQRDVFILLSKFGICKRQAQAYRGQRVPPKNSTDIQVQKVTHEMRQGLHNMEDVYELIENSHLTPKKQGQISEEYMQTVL
Outline: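 HEK293 cells transfected with human TSHR, suspended in HEPES-buffered HBSS with 70 uM RO 20-1724, were treated with compounds plus TSH at EC80 (4 nM final). cAMP was measured by competitive HTRF (cryptate anti-cAMP antibody, cAMP-d2 acceptor).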

[10] = target: D(1A) dopamine receptor (Homo sapiens) (UniProt P21728); assay: HTS Assay for Allosteric Agonists of the Human D1 Dopamine Receptor: Primary Screen for Agonists (AID 488981); further: potency means the concentration at half of the fitted maximal effect
Sequence of D(1A) dopamine receptor (Homo sapiens) (P21728 whole entry, looked up): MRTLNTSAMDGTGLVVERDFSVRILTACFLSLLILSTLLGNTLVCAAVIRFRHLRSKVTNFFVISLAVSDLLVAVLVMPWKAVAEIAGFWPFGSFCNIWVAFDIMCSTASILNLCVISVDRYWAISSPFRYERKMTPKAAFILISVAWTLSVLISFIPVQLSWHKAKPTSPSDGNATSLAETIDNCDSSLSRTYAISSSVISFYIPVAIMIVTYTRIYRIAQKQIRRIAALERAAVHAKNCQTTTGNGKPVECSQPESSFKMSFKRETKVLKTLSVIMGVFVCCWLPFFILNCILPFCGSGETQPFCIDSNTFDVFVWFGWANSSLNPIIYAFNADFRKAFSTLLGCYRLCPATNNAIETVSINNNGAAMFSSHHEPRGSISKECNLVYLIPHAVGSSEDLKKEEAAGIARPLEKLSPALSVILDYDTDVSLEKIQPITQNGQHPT
Outline: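 Calcium flux in an inducible, force-coupled HEK293 Trex D1 line (overnight at 30 C): agonist mode is the 180 s kinetic read after compound; potentiator mode is the following 180 s read after dopamine at EC20.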

Measured: Potency

COc1cc(C(O)CO)ccc1OS(=O)(=O)O (stereo not drawn)
inactive: all assays above

C=CC(N)CCC(=O)O (stereo not drawn)
not listed: [6]
inactive: all other assays above

CC1(C)CCC=[N+]1[O-]
inactive: all assays above

CCCCCC(O)c1cccc(OCc2ccc3ccccc3n2)c1 (stereo not drawn)
inactive: all assays above

O=C(O)c1cc([N+](=O)[O-])ccc1NCCCc1ccccc1
inactive: all assays above

CC(=O)SCC[N+](C)(C)C
not listed: [4] | [7]
inactive: all other assays above

O=C1O/C(=C/Br)CCC1c1cccc2ccccc12 (stereo not drawn)
active: [3] 2.67 µM
inactive: all other assays above

CC(C)(C=O)Cc1cc(C(C)(C)C)c(O)c(C(C)(C)C)c1
not listed: [7]
inactive: all other assays above

Cn1c(=O)c2[nH]c(-c3ccccc3)nc2n(C)c1=O
not listed: [4]
inactive: all other assays above

N[C@@H](CC(=O)O)C(=O)O
not listed: [7]
inactive: all other assays above

O=C(O)CCCC[C@@H]1CCSS1
inactive: all assays above

Cn1cc(C2=C(c3ccc(Cl)cc3Cl)C(=O)NC2=O)c2ccccc21
active: [10] 14.1 µM
not listed: [7] | [8]
inactive: all other assays above

CCCCCCCCCCCCCCCCCCNC(=O)OCC(COP(=O)([O-])OCC[n+]1ccsc1)OC (stereo not drawn)
not listed: [10]
inactive: all other assays above

COc1cc(OC)c(/C=C2/C(=O)Nc3ccccc32)c(OC)c1
inactive: [1] | [2] | [3] | [4] | [8] | [9]

NCCNC(=O)c1ncsc1-c1cccc(F)c1
inactive: all assays above

O=C(O)CC[C@@H](C(=O)O)N1C(=O)c2ccccc2C1=O
not listed: [6] | [7]
inactive: all other assays above

O=C(O)[C@@H]1C[C@@H](C(=O)O)N1
not listed: [7] | [9] | [10]
inactive: all other assays above

NO
not listed: [6]
inactive: all other assays above

N#C/C(=C\c1c[nH]c2ccccc12)C(=O)c1ccc(O)c(O)c1
active: [4] 4.23 µM | [5] 3.98 µM and 8.44 µM | [6] 3.55 µM
not listed: [10]
inactive: all other assays above

Cc1ccccc1CNc1ncnc2c1ncn2C1OC(CO)C(O)C1O (stereo not drawn)
inactive: all assays above

COc1ccccc1CNCCCCCCNCCCCCCCCNCCCCCCNCc1ccccc1OC
active: [1] 2.94 µM | [5] 50.1 µM
not listed: [4]
inactive: all other assays above

COc1cccc(OC)c1OCCNCC1COc2ccccc2O1 (stereo not drawn)
inactive: all assays above

O=C(c1cc(O)c(O)c([N+](=O)[O-])c1)c1ccccc1F
active: [4] 21.2 µM
not listed: [5] | [6]
inactive: all other assays above

O=C(O)[C@@H]1C[C@H](C(=O)O)N1
inactive: all assays above

C[N+](C)(CCCCCC[N+](C)(C)CCCN1C(=O)c2cccc3cccc(c23)C1=O)CCCN1C(=O)c2cccc3cccc(c23)C1=O
active: [1] 0.294 µM
not listed: [4] | [7]
inactive: all other assays above

CC(COc1ccc(/C=C/c2ccccc2)cc1)[N+](C)(C)C (stereo not drawn)
active: [1] 3.29 µM
not listed: [7]
inactive: all other assays above

OC[C@H]1O[C@@H](n2cnc3c(NC4CCCCC4)ncnc32)[C@H](O)[C@@H]1O
not listed: [7]
inactive: all other assays above

COc1cc2c(CCNC(C)=O)c[nH]c2cc1Cl
not listed: [4]
inactive: all other assays above

Ic1ccc(N2CCN(Cc3c[nH]c4ncccc34)CC2)cc1
active: [6] 44.7 µM
not listed: [7] | [10]
inactive: all other assays above

CCCCCCCCCCCCCCCCCC(=O)NCC(COP(=O)([O-])OCC[N+](C)(C)C)OCC (stereo not drawn)
not listed: [4] | [7] | [10]
inactive: all other assays above

CCCCCCCCCCCCCCCC(=O)OC(CC(=O)O)C[N+](C)(C)C (stereo not drawn)
active: [10] 10 µM
not listed: [4] | [8]
inactive: all other assays above

CN(C)c1nc(N)c(C(=O)N=C(N)N)nc1Cl
inactive: all assays above

NC(CCCP(=O)(O)O)C(=O)O (stereo not drawn)
not listed: [7]
inactive: all other assays above

CC(C)Cc1ccc([C@H](C)C(=O)O)cc1
not listed: [4] | [8] | [10]
inactive: all other assays above

OCC1O[C@H](O)C(Cl)C(O)C1O (stereo partly drawn)
inactive: all assays above

NCCCCCCCCCCN
not listed: [10]
inactive: all other assays above

O=c1[nH]c2cc(Cl)c(Cl)cc2[nH]c1=O
inactive: all assays above

NC[C@@H]1O[C@H](C23CC4CC(CC(C4)C2)C3)Cc2c1ccc(O)c2O
inactive: [2] | [3] | [4] | [7] | [9]
active: [1] 3.7 µM
20 µM (active) and inactive: [5]

Clc1ccc(N2CCN(Cc3c[nH]c4ncccc34)CC2)cc1
not listed: [4] | [6] | [10]
inactive: all other assays above

CC(C)NC[C@H](O)COc1cccc2[nH]ccc12
not listed: [4] | [5] | [6]
inactive: all other assays above

CN1C2CCC1CC(OC(=O)C(O)c1ccccc1)C2 (stereo not drawn)
not listed: [2]
inactive: all other assays above

NCCSSCCN
active: [6] 50.1 µM
79.4 µM (active) and inactive: [5]
not listed: [2]
inactive: all other assays above

COc1ccccc1N1CCN(CCCCNS(=O)(=O)c2cccc3c(N(C)C)cccc23)CC1
not listed: [2] | [6] | [10]
inactive: all other assays above

S=C(S)OC1CC2CC1C1CCCC21 (stereo not drawn)
active: [6] 39.8 µM
not listed: [2]
inactive: all other assays above

COC(=O)c1c(C)[nH]c(C)c1C(=O)c1ccccc1Cc1ccccc1
active: [1] 9.28 µM | [6] 44.7 µM
39.8 µM (active) and inactive: [5]
not listed: [2] | [10]
inactive: all other assays above
